Results published in ChEMBL document CHEMBL3988442, “University of Dundee, Small-Polar-MMV Screening Library” (2021).
For some assays here: Results with a measured potency or affinity are listed apart.

Legend:
Design in all cases: scale not given: direction of the effect not stated beside the values
[1] = target: Protein translocase subunit SecA (Escherichia coli (strain K12)) (UniProt P10408); experiment: Assay to Identify E. coli SecA ATPase Inhibitors; format: functional; conditions: 30 µM
[2] = target: T1, Ubiquitin-activating enzyme e1, putative (Leishmania donovani (strain BPK282A1)) (UniProt E9BSI1); experiment: Leishmania donovani Ubiquitin Activating Enzyme (LdE1); format: functional; conditions: 30 µM
T1 sequence (whole entry): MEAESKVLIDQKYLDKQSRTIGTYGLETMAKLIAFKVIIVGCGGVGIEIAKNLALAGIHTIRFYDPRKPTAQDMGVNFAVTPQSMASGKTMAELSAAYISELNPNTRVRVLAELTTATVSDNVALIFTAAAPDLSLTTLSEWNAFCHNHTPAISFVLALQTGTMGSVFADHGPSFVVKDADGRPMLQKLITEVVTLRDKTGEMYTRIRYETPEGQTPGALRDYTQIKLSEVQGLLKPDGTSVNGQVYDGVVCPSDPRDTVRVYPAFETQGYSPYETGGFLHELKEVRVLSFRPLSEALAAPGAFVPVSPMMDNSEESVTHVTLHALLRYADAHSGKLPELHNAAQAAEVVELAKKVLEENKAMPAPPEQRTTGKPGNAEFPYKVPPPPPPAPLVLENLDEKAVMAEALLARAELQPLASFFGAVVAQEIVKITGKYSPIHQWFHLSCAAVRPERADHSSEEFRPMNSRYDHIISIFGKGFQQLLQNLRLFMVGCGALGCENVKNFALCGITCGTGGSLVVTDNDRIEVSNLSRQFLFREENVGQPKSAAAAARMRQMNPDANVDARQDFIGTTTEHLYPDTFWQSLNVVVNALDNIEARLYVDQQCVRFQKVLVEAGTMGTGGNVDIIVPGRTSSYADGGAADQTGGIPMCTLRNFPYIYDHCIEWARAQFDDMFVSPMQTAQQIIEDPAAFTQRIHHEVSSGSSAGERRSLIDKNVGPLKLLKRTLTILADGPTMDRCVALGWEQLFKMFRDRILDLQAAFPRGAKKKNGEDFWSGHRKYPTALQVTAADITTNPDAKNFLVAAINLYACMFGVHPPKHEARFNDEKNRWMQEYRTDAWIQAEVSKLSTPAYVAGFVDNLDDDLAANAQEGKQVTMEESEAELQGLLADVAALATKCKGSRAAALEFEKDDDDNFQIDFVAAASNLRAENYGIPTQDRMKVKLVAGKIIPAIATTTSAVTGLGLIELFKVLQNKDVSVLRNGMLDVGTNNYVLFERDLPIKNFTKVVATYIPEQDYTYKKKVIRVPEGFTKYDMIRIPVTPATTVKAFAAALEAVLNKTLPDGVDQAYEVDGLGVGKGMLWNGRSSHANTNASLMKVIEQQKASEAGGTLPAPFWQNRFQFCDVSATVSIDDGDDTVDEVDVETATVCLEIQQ

[3] = target: AMP-activated protein kinase, AMPK (Homo sapiens) (UniProt P54646+O43741+P54619+Q9UGJ0+Q9Y478+Q13131+Q9UGI9); experiment: AMP-dependent Kinase enzyme assay. An in vitro enzyme assay that detects ADP turnover that is directly proportional to AMPK activity. This uses naive AMPK that is activated during the assay with MK-8722; format: functional; conditions: 30 µM
[4] = target: Sialic acid-binding Ig-like lectin 9 (Homo sapiens) (UniProt Q9Y336); experiment: Hs-Siglec9 ALPHAscreen SOP 20170721; conditions: 10 µM
Trypanosoma cruzi = experiment: Trypanosoma cruzi phosphomannomutase and mannose-1-phosphate guanylyltransferase assay; format: functional; conditions: 10 µM
[5] = target: T2, Arginase-2, mitochondrial (Homo sapiens) (UniProt P78540); experiment: in vitro enzyme assay to detect the production of urea directly proportional to the activity of Arginase II; format: functional; conditions: 33.3 µM; note: in the data most compounds retested in dose-response had high values
T2 sequence (whole entry): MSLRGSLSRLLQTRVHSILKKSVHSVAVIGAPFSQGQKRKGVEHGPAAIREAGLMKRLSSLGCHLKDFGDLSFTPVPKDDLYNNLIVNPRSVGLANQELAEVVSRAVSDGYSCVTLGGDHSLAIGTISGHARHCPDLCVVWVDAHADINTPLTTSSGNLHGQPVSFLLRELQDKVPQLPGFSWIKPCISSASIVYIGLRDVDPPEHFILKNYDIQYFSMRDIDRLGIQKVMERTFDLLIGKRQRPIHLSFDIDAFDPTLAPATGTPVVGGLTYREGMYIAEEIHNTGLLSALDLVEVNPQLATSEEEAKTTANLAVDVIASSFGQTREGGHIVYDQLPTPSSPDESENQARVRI

[6] = target: T3, Proteasome subunit beta (Trypanosoma cruzi) (UniProt O96673); experiment: Trypanosoma cruzi proteasome chymotrypsin-like activity (TcProtChymo) assay.; note: in the data most compounds retested in dose-response had high values; format: functional; conditions: 9.37 µM
T3 sequence (whole entry): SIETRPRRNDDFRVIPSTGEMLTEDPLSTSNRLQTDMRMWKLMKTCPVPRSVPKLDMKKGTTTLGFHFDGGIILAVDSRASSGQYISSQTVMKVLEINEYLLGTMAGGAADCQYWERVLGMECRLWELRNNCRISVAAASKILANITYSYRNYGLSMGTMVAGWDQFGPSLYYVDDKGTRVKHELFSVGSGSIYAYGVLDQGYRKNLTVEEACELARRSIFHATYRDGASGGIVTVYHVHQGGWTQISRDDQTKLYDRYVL

Homo sapiens = species: Homo sapiens; experiment: To identify inhibition of the IFN signalling (Jak-Stat) pathway via expression of an eGFP reporter gene under the control of an IFN-stimulated response element (ISRE) containing MxA promoter.; format: functional; conditions: 30 µM
[7] = target: T4, Tyrosyl-tRNA synthetase, putative (Trypanosoma cruzi (strain CL Brener)) (UniProt Q4DSP6); experiment: Trypanosoma cruzi tyrosyl tRNA synthetase (TcYRS) _High Tyrosine SOP; format: functional; conditions: 30 µM; note: in the data most compounds retested in dose-response had high values
T4 sequence (whole entry): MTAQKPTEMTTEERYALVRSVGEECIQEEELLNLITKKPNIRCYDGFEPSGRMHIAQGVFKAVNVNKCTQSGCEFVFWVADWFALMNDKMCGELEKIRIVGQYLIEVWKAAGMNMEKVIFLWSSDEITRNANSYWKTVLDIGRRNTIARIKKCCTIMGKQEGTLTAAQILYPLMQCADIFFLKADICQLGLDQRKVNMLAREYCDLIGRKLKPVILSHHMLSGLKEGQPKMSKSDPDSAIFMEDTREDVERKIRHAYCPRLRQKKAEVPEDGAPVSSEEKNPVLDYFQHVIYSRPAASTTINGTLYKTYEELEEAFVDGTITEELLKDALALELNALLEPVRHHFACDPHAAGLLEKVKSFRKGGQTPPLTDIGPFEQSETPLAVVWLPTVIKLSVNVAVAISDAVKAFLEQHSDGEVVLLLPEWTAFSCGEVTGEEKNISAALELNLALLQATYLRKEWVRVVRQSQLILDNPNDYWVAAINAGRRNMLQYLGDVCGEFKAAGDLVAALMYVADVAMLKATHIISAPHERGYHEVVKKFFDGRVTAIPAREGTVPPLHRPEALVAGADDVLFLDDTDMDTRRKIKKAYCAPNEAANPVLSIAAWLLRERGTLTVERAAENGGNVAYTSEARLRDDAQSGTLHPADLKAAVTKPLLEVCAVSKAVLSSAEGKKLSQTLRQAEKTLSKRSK

[8] = target: T4, Tyrosyl-tRNA synthetase, putative (Trypanosoma cruzi (strain CL Brener)); experiment: Trypanosoma cruzi tyrosyl tRNA synthetase (TcYRS) SOP; format: functional; conditions: 30 µM
[9] = target: Chromo domain-containing protein 1 (Saccharomyces cerevisiae (strain ATCC 204508 / S288c) (Baker's yeast)) (UniProt P32657); experiment: ScCHD-1 Enzyme Inhibition Assay; format: functional; conditions: 30 µM; note: in the data most compounds retested in dose-response had high values
Sequence of Chromo domain-containing protein 1 (Saccharomyces cerevisiae (strain ATCC 204508 / S288c) (Baker's yeast)) (P32657 whole entry, the tested form may be a part): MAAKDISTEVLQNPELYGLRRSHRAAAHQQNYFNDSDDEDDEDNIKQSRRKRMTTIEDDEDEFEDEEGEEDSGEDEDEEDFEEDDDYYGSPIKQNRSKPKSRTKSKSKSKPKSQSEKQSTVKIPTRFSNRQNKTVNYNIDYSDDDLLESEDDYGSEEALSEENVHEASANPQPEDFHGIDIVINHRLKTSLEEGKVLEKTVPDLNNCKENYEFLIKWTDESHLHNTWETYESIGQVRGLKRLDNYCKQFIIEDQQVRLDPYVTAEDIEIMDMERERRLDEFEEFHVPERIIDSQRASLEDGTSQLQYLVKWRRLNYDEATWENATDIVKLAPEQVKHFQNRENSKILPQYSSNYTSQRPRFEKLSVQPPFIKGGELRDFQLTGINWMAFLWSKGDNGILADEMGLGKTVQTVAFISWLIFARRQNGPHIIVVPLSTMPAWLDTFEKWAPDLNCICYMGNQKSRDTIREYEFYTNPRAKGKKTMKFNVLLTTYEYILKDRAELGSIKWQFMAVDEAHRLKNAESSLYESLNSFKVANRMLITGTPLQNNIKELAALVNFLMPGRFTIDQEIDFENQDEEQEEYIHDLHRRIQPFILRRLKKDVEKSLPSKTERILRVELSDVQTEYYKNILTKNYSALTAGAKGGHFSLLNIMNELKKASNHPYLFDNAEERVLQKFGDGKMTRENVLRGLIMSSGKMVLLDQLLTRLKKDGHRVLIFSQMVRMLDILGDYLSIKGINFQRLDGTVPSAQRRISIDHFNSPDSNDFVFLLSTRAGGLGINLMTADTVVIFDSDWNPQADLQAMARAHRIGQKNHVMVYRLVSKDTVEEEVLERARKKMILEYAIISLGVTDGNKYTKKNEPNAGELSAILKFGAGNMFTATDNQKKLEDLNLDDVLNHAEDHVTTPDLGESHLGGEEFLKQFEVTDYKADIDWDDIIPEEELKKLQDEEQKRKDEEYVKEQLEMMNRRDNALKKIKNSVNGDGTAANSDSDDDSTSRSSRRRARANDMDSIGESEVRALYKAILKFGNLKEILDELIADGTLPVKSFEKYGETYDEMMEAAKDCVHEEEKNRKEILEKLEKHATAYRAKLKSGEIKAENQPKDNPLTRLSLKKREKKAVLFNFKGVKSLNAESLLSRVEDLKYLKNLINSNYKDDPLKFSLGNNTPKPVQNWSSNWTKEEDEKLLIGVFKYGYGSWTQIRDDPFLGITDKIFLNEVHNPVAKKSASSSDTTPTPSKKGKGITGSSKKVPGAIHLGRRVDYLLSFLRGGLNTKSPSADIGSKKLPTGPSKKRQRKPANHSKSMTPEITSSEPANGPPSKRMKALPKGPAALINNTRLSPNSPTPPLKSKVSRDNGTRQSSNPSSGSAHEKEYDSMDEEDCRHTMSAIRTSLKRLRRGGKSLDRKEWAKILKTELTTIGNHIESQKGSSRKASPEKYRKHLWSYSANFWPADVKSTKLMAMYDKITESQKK

Sequence of Sialic acid-binding Ig-like lectin 9 (Homo sapiens) (Q9Y336 whole entry): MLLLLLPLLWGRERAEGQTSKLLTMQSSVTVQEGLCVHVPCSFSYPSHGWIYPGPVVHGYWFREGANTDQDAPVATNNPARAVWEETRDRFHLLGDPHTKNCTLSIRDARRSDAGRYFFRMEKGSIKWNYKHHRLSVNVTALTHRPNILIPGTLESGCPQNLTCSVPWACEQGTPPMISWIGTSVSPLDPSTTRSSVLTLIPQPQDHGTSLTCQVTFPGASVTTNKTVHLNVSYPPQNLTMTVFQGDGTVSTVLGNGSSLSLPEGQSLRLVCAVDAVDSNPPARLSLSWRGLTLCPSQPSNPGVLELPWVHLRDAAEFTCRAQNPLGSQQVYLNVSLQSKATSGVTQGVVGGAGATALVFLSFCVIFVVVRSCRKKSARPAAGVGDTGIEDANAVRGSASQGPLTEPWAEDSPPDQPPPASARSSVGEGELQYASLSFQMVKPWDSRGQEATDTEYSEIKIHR
Sequence of Protein translocase subunit SecA (Escherichia coli (strain K12)) (P10408 whole entry): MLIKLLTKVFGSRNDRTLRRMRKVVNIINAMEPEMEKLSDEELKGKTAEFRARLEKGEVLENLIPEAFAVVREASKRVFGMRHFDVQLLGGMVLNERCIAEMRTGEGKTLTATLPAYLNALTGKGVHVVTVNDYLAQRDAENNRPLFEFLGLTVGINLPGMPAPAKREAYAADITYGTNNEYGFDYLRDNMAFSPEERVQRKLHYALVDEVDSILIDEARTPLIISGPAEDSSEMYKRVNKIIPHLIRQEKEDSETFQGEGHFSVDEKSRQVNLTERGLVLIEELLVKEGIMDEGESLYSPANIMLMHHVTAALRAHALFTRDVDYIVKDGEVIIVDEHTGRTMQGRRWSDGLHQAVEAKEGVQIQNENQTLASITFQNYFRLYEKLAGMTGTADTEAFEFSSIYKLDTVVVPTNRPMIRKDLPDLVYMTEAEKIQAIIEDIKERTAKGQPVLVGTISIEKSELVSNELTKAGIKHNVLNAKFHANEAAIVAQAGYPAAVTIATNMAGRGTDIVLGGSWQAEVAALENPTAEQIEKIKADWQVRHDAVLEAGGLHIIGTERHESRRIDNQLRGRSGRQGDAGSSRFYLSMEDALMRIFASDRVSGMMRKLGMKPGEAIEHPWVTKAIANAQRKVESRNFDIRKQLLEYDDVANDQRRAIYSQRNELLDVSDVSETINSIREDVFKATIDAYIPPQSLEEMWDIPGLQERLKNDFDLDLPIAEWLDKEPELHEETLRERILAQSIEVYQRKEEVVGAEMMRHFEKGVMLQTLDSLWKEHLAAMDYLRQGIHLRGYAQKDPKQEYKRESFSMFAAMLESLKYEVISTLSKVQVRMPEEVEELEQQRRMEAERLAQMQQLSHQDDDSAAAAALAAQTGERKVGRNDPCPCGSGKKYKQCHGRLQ

SMILES	Percent Effect [1] [%]	Percent Effect [2] [%]	Percent Effect [3] [%]	Percent Effect [4] [%]	Percent Effect (Trypanosoma cruzi) [%]	Percent Effect [5] [%]	Percent Effect [6] [%]	Percent Effect (Homo sapiens) [%]	Percent Effect [7] [%]	Percent Effect [8] [%]	Percent Effect [9] [%]
CN1CCN(C[C@@H]2OC[C@H]3CN(Cc4cccc(F)c4)CC[C@H]32)CC1	0.931	2.67	4.95	4.78	2.9	-53.9	7.01	-8.27	2.08	2.5	-4.33
CCOC1CCN(C(=O)c2c(Cl)c3ccccc3n2C)CC1	-2.47	0	-0.042	1.92	-2.43	3.12	13.4	-2.41	-2.73	11.1	-4.88
c1cncc(COCc2nnc3n2CCN(Cc2ccoc2)C3)c1	-1.23	18.2	3.03	9.78	5.21	-8.28	21	8.47	6.45	16.1	0.555
c1cnn(Cc2cn3c(n2)CN(Cc2nccs2)CC3)c1	-2.43	-36.4	-0.581	-1.53	5.23	5.81	12.2	4.15	9.52	26.9	-6.74
CC(NC(=O)NCCOc1ccc(F)c(F)c1)c1nncn1C (configuration not stated)	-3.44	5.2	2.42	5.57	7.15	2.74	12.5	16.9	4.76	9.41	-12.3
CN(Cc1nccn1CC(F)(F)F)C(=O)c1ccc(F)c(F)c1	-4.78	5.26	7.84	5.27	-1.46	0	10.4	4.07	4.25	13	26.9
CC(C)(C)C(=O)NCCC(=O)NC(C)(C)c1ccc2c(c1)OCCO2	-1.46	-5.48	12.2	-1.99	-0.783	5	4.44	-3.61	2.15	5	1.77
CC(C)Cc1cc(C(=O)NCCc2ccc(S(C)(=O)=O)cc2)[nH]n1	-3.28	2.63	9.53	3.29	3.8	0	12.9	24	0	10.4	-3.35
CCN(CC(=O)NC)S(=O)(=O)N1CCCCCC1	-5.53	10.8	-3.76	4.7	-0.489	3.72	6.61	8.47	4.3	13.6	-2.62
CC(=O)Nc1ncc(S(=O)(=O)Nc2ccc(F)cc2)s1	-4.49	17.3	-9.36	-7.58	2.36	-0.88	12.2	20.4	3.17	10.3	-10.6
Cc1ccc(C(=O)N2CCCC2c2nnc3n2CCCCC3)o1 (configuration not stated)	0.332	-1.39	7.46	-3.27	-2.23	-11.9	6.84	-2.88	2.1	-5.13	-1.81
Cc1ccc(CNC(=O)Nc2nnc(C)s2)cn1	-1.62	23.7	1.54	-3.95	1.03	2.16	15.1	1.76	8.37	25.9	-9.14
CCN(Cc1ccco1)C(=O)c1cc(OC)c2c(c1)OCCO2	-1.97	-2.63	6.68	5.11	-0.487	3.55	9.88	-7.24	0	2.6	-1.38
COCCCN1CCCN(C(C)C(=O)Nc2cccc(I)c2)CC1 (configuration not stated)	-5.27	-5.41	1.61	1.25	-7.42	-5	15.1	-8.39	1.98	-3.66	-0.402
Cc1cc(CN2CCC(CNC(=O)c3ccc(O)c(Cl)c3)C2)[nH]n1 (configuration not stated)	-4.67	2.7	-0.362	22.1	-8.7	2.23	5.24	4.66	2.15	11.1	-0.611
Cc1nn(CC(=O)N2CCCCC2Cn2cccn2)c(C)c1Cl (configuration not stated)	-2.25	2.7	0.616	-1.03	-4.3	2.92	14.4	7.18	1.98	13.4	-2.37
NC(=O)C1CCN(C(=O)CCn2ccc3cc(Br)ccc32)CC1	-0.921	4.17	-4.65	21.5	2.43	14.6	2.63	-3.52	3.16	2.56	-4.07
CSc1ncc(C(=O)N2C[C@H]3CC[C@@H]2CN(Cc2ccccc2)C3)cn1	0.697	2.74	22.7	-2.06	-6.66	2.27	11	4.63	6.45	10	0.291
CCn1c(=O)nc2n1C(=O)N(c1cccc(Cl)c1)C2	-5.8	6.67	-1.98	-4.32	-0.786	2.29	13.7	-10.2	8.47	15.4	-7.77
CC1(C)CC(N(Cc2ccccc2)Cc2cccnc2)CC(C)(C)N1	-8.83	17.6	-4.84	9.22	5.73	-6.73	7.8	-4.57	6.45	9.09	-29.8
CCN(CC)C1CCN(C(=O)NCc2c(C)noc2C)CC1	-3.56	5.48	-3.43	2.27	0.198	-3.59	10.9	-3.14	7.29	13.6	-1.04
Cc1nc(C)n(C2CCCN(C(=O)c3ccc(NC4CC4)nc3)C2)n1 (configuration not stated)	-2.93	-5.41	2.71	10.3	2.14	-4.25	-3.77	8.24	1.98	6.1	4.04
